Test [1] in a line: ATG_PPRE_CIS: Attagene CIS-FACTORIAL HepG2 Assay for human Peroxisome Proliferator-activated Response Element (PPRE) (AID 2282958). The following applies: HepG2 PPRE cis-element reporter, Attagene transcription factor profiling; actives raise or lower the signal. Summed up:
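In this cell-based multiplex, a PPRE cis element drives a reporter sequence in transiently transfected HepG2 cells. Following 24 h treatment, labeled cDNA amplicons are sized and quantified by capillary electrophoresis, with DMSO defining baseline.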

The nature of test [2]: ATG_RORE_CIS: Attagene CIS-FACTORIAL HepG2 Assay for human RAR-related Orphan Receptor Element (RORE) (AID 2282959). The following applies: HepG2 Attagene cis-factorial RORE reporter, mRNA; actives raise or lower the signal. In short, it runs like this: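 Endogenous factor activity at a cis response element is read as reporter transcript levels in HepG2 cells, 24 h post-dose. Transcripts are quantified by RT-PCR with capillary electrophoresis, and data fitted in both directions against DMSO.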

The nature of test [3]: ATG_Sox_CIS: Attagene CIS-FACTORIAL HepG2 Assay for human SRY-box transcription factor (SOX) (AID 2282960). The conditions noted are these: HepG2 Attagene cis-factorial SOX reporter, mRNA; actives raise or lower the signal. In short, it runs like this: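 Measures mRNA induction of a SOX1-associated reporter in HepG2 after 24 h dosing. Fluorescently labelled RT-PCR fragments are separated by capillary electrophoresis, and gain or loss relative to DMSO control is fitted.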

For test [4], the target named is Transcription factor Sp1 (Homo sapiens) (UniProt P08047). Kind of test: ATG_Sp1_CIS: Attagene CIS-FACTORIAL HepG2 Assay for human Specificity Protein 1 (Sp1) (AID 2282961). The conditions noted are these: HepG2 Sp1 cis-reporter transcription, actives raise or lower the signal. Summed up:
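Cells: HepG2, transiently transfected with cis-regulated multiplexed reporters. Exposure: 24 h. Detection: reporter transcripts amplified, fluorescently labeled, restriction-digested and sized by capillary electrophoresis. Analysis: bidirectional fit relative to DMSO.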

A short description of test [5]: ATG_SREBP_CIS: Attagene CIS-FACTORIAL HepG2 Assay for human Sterol Regulatory Element Binding (SREBP) (AID 2282962). The following applies: HepG2 Attagene cis-factorial SREBP reporter, mRNA; actives raise or lower the signal. In short, it runs like this: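 Endogenous SREBP activity read as cis-element-driven reporter transcript in transiently transfected HepG2, 24 h post-dosing; quantified via RT-PCR plus capillary electrophoresis of fluorescent fragments. Gain or loss of signal fitted relative to DMSO baseline.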

The target of test [6] is Signal transducer and activator of transcription 3 (Homo sapiens) (UniProt P40763). Briefly: ATG_STAT3_CIS: Attagene CIS-FACTORIAL HepG2 Assay for human Signal Transducer and Activator of Transcription 3 (STAT3) (AID 2282963). The conditions noted are these: HepG2, Attagene cis-factorial STAT3 reporter transcription; actives raise or lower the signal. Summed up:
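Fluorescence intensity of 6-FAM-labelled reporter fragments, separated by capillary electrophoresis after RT-PCR, gave the signal. Cells were HepG2 transfected with cis-element reporter units and treated 24 h; fitting was bidirectional relative to DMSO.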

Test [7] is described as follows: ATG_TA_CIS: Attagene CIS-FACTORIAL HepG2 Assay for human TA Basal Promoter (AID 2282964). The following applies: HepG2 Attagene CIS-factorial TA basal promoter reporter; actives raise or lower the signal. Summed up: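 Transfected HepG2, 24 h compound exposure; RNA → RT-PCR → FAM primer extension → HpaI cut → CE fluorescence. Gain/loss-of-signal fitted against DMSO negative control. Background-control readout.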

The nature of test [8]: ATG_TCF_b_cat_CIS: Attagene CIS-FACTORIAL HepG2 Assay for human T-Cell-Factor with beta-catenin (TCF/b-cat) (AID 2282965). The conditions noted are these: HepG2 TCF/beta-catenin cis-reporter transcription, actives raise or lower the signal. In short, it runs like this: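 HepG2, transient MRTU transfection, cis-element-driven reporters (endogenous TFs). 24 h compound exposure. Readout: reporter mRNA by RT-PCR + 6-FAM primer extension, HpaI digest, capillary electrophoresis. Gain/loss fit vs DMSO baseline.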

Test [9] is described as follows: ATG_TAL_CIS: Attagene CIS-FACTORIAL HepG2 Assay for human TAL Basal Promoter (AID 2282966).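 Note: background control endpoint measuring basal TAL promoter reporter mRNA not a specific factor.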 The conditions noted are these: HepG2 Attagene cis-factorial TAL promoter reporter; actives raise or lower the signal. Summed up: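 Endogenous transcription-factor activity is sensed in HepG2 cells through transfected cis-promoter reporter constructs. After 24 h dosing, reporter transcripts are quantified by RT-PCR and capillary electrophoresis. Gain or loss of signal is fitted relative to DMSO.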

Test [10] can be described thus: ATG_TGFb_CIS: Attagene CIS-FACTORIAL HepG2 Assay for human Transforming Growth Factor (TGF) (AID 2282967). The following applies: HepG2 Attagene CIS TGFb reporter, mRNA transcription; actives raise or lower the signal. Summed up: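 Readout: fluorescently labeled reporter cDNA fragments resolved by capillary electrophoresis after RT-PCR. Transfected HepG2 cells dosed for 24 h; endogenous TF activity at TGFB1-linked cis element; gain or loss fitted relative to DMSO.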

Test [11] in a line: ATG_VDRE_CIS: Attagene CIS-FACTORIAL HepG2 Assay for human Vitamin D Receptor Element (VDRE) (AID 2282968). The following applies: HepG2 VDRE cis-reporter transcription, actives raise or lower the signal. Summed up:
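Compounds were applied for 24 h to HepG2 cells transfected with promoter-regulated reporter units. Total RNA was reverse-transcribed, and reporter amplicons were fluorescently labelled and sized by capillary electrophoresis.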

Test [12] concerns the target Estrogen receptor (Homo sapiens) (UniProt P03372). Briefly: ATG_ERa_TRANS: Attagene TRANS-FACTORIAL HepG2 Assay for human Estrogen Receptor alpha (ERa) (AID 2282970; active = hit-call score of the fitted dose curve at least 0.9, where 1 is the maximum). The conditions noted are these: HepG2 Attagene TRANS ERa GAL4 reporter, mRNA. In short, it runs like this:
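Transfected HepG2 cells carrying GAL4-UAS-driven reporter units were dosed for 24 hours. Total RNA was reverse-transcribed, reporter sequences PCR-amplified, FAM-labelled, HpaI-digested and resolved by capillary electrophoresis. Increases over DMSO control defined activity.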

The target in test [13] is Steroid hormone receptor ERR1 (Homo sapiens) (UniProt P11474). Kind of test: ATG_ERRa_TRANS: Attagene TRANS-FACTORIAL HepG2 Assay for human Estrogen-Related Receptor alpha (ERRa) (AID 2282971; active = hit-call score of the fitted dose curve at least 0.9, where 1 is the maximum). The following applies: HepG2 Attagene TRANS reporter, ERRa transactivation. Summed up: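 HepG2 cells were transiently transfected with multiple GAL4-UAS reporter units, then dosed with compound for 24 h. Total RNA was reverse-transcribed, reporter cDNA PCR-amplified and fluorescently labelled, and fragments resolved by capillary electrophoresis; induction was compared with DMSO.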
Steroid hormone receptor ERR1 (Homo sapiens), sequence (P11474 whole entry, looked up, the tested form may be a part): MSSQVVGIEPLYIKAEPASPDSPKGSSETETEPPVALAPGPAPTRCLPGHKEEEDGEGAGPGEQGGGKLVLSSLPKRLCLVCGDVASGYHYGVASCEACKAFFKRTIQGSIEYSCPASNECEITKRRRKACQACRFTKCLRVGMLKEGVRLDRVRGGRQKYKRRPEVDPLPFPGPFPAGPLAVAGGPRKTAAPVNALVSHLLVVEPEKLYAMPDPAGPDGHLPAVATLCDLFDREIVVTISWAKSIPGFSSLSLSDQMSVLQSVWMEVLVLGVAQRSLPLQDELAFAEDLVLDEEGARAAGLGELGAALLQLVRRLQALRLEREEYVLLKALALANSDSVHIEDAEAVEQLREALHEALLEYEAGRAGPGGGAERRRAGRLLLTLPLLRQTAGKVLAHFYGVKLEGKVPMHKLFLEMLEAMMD

Test [14] concerns the target X-box-binding protein 1 (Homo sapiens) (UniProt P17861). Briefly: ATG_Xbp1_CIS: Attagene CIS-FACTORIAL HepG2 Assay for human X-box Binding Protein 1 (XBP1) (AID 2282972). The following applies: HepG2 XBP1 cis-element reporter, Attagene multiplex; actives raise or lower the signal. Summed up: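 Reporter transcripts were quantified by RT-PCR with fluorescent primer extension and capillary electrophoresis after 24 h chemical exposure. Cells: transiently transfected HepG2 carrying cis-regulated reporter constructs; data fitted bidirectionally relative to DMSO.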

The target in test [15] is Androgen receptor (Homo sapiens) (UniProt P10275). Kind of test: ATG_AR_TRANS: Attagene TRANS-FACTORIAL HepG2 Assay for human Androgen Receptor (AR) (AID 2282973; active = hit-call score of the fitted dose curve at least 0.9, where 1 is the maximum). The conditions noted are these: HepG2 Attagene TRANS-FACTORIAL AR reporter transcription. In short, it runs like this:
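Transfected HepG2, 24 h treatment, chimeric NR-Gal4 driving GAL4-UAS reporters. mRNA induction by RT-PCR/capillary electrophoresis fluorescence; DMSO as negative control and baseline.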

The nature of test [16]: ATG_M_19_TRANS: Attagene TRANS-FACTORIAL HepG2 Assay for M19 Transcription Factor (Internal Marker) (AID 2282974; active = hit-call score of the fitted dose curve at least 0.9, where 1 is the maximum). The following applies: HepG2 Attagene TRANS-FACTORIAL M19 internal marker reporter. Summed up:
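Reporter mRNA induction was measured in transfected HepG2 cells 24 h after dosing. Endpoint fitted upward relative to DMSO and serves as a background control within the multiplexed TRANS panel.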

Test [17] can be described thus: ATG_Hpa5_TRANS: Attagene TRANS-FACTORIAL HepG2 Assay for human GAL4-Hpa5 Hepatocyte Transcription Factor Basal Promoter (AID 2282975; active = hit-call score of the fitted dose curve at least 0.9, where 1 is the maximum;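 note: hits are increases in reporter mRNA over DMSO baseline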). The conditions noted are these: HepG2 Attagene GAL4-Hpa5 transcription reporter. In short, it runs like this: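 Gain-of-signal versus DMSO is fitted for reporter mRNA quantified by RT-PCR and capillary electrophoresis after 24 h exposure. This endpoint is an internal background marker in transiently transfected HepG2 cells carrying GAL4-UAS reporter units.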

Test [18] addresses Nuclear receptor subfamily 1 group I member 3 (Homo sapiens) (UniProt Q14994). Briefly: ATG_CAR_TRANS: Attagene TRANS-FACTORIAL HepG2 Assay for human Constitutive Androstane Receptor (CAR) (AID 2282969; active = hit-call score of the fitted dose curve at least 0.9, where 1 is the maximum;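 note: activators raise reporter mRNA above DMSO so AC50 marks induction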). The conditions noted are these: HepG2 Attagene TRANS-FACTORIAL CAR reporter. In short, it runs like this: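 Transiently transfected HepG2, multiplex TRANS reporters (CAR-Gal4 chimera driving GAL4-UAS reporter). 24 h dosing. Readout: reporter transcript by RT-PCR + capillary electrophoresis, fluorescence intensity; positive direction vs DMSO.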

Test [19] can be described thus: ATG_GAL4_TRANS: Attagene TRANS-FACTORIAL HepG2 Assay for GAL4 (Internal Marker) (AID 2282976; active = hit-call score of the fitted dose curve at least 0.9, where 1 is the maximum). The conditions noted are these: HepG2 Attagene TRANS GAL4 internal marker reporter. In short, it runs like this:
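Fluorescence from capillary electrophoresis of labelled RT-PCR products quantifies reporter mRNA induction after 24 h dosing of HepG2 cells carrying transfected GAL4-UAS reporter transcription units. Vehicle DMSO serves as baseline.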

Usually AC50 stands for the concentration at which the activity in the assay is half-maximal.

Where “and” joins values, the source holds several entries; their conditions need not be identical. Identical values can stand only once. Records with an inconclusive call do not appear. Some structures have more than one record in an assay (separate samples or runs), and their calls can disagree. Calls of active or inactive are those of the source. Rule for the calls, unless noted: active = hit-call score of the fitted dose curve at least 0.9, where 1 is the maximum; inactive = score below 0.9.

Transcription factor Sp1 (Homo sapiens), sequence (P08047 whole entry, looked up): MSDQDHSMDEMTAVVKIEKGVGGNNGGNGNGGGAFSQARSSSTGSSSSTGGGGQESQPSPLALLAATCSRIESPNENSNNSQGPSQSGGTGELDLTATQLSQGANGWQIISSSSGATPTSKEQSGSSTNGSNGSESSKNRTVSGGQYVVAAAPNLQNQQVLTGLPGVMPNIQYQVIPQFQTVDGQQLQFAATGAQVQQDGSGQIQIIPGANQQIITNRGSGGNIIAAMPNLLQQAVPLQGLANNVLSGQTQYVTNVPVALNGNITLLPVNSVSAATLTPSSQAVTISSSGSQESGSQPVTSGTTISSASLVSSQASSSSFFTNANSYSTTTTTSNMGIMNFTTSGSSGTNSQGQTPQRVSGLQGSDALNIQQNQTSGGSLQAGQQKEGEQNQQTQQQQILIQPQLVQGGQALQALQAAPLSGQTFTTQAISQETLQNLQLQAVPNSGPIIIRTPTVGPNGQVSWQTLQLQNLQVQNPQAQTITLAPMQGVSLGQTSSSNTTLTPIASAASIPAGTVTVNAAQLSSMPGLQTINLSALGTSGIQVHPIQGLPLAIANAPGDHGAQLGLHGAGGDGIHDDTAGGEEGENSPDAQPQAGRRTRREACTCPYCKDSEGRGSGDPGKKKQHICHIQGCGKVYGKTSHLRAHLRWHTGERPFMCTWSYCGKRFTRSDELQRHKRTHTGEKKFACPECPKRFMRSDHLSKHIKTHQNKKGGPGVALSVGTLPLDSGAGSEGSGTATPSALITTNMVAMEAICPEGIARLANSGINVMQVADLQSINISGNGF
Signal transducer and activator of transcription 3 (Homo sapiens), sequence (P40763 whole entry, looked up, the tested form may be a part): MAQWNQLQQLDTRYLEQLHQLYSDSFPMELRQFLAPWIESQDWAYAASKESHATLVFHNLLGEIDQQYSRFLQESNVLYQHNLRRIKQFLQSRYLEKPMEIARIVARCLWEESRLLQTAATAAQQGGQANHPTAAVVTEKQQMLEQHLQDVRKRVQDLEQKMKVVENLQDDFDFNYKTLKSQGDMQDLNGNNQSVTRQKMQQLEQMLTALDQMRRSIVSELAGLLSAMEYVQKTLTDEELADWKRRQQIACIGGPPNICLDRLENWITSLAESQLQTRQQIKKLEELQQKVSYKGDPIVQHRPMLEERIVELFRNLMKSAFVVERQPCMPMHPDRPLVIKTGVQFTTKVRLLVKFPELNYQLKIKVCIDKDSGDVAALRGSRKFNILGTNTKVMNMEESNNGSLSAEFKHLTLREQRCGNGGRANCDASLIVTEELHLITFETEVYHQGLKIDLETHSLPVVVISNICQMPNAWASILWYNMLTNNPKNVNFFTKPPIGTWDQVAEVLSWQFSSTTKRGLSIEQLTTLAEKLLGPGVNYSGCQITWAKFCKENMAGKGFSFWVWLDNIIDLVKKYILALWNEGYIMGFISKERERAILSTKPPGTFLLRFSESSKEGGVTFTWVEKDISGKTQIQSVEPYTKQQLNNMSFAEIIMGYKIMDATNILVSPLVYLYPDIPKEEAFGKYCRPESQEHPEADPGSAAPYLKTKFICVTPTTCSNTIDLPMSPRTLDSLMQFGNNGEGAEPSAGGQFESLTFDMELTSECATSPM
Androgen receptor (Homo sapiens), sequence (P10275 whole entry, looked up, the tested form may be a part): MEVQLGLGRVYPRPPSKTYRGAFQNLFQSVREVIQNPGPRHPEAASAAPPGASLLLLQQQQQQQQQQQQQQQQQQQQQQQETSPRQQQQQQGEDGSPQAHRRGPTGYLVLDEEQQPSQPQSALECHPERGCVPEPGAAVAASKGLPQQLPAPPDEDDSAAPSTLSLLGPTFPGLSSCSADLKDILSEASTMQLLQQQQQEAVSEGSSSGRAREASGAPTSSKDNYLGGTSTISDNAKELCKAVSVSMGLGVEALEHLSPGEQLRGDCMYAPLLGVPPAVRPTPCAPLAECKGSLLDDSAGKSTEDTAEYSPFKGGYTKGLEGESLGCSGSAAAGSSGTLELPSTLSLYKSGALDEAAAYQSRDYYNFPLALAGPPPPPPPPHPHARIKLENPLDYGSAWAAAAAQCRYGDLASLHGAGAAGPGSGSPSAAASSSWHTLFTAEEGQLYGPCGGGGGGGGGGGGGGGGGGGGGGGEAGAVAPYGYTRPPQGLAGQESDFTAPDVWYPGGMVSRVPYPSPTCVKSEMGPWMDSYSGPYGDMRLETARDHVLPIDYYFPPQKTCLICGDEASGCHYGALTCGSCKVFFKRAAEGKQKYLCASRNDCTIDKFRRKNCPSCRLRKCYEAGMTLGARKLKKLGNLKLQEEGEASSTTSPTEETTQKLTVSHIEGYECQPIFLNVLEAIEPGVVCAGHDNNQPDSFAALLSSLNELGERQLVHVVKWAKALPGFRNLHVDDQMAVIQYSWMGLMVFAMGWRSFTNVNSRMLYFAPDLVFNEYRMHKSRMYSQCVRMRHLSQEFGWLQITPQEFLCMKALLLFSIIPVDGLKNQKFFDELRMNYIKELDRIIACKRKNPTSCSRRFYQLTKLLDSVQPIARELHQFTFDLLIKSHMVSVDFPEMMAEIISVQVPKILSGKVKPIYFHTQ
Estrogen receptor (Homo sapiens), sequence (P03372 whole entry, looked up, the tested form may be a part): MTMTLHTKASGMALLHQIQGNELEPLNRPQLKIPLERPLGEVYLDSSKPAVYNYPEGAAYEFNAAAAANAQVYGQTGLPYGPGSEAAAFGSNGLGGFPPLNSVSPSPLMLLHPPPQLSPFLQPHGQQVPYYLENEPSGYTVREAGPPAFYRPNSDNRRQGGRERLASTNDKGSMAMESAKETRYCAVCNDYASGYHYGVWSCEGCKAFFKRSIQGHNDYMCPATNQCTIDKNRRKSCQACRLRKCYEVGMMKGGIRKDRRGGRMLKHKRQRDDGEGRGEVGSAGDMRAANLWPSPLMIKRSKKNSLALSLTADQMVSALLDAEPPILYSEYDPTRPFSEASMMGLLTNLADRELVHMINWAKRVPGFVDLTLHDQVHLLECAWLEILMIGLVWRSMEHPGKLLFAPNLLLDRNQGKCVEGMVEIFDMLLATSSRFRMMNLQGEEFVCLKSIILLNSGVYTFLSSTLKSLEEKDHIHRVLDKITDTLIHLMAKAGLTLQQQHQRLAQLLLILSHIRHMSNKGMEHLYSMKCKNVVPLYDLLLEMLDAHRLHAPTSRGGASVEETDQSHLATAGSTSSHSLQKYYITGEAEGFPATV
Nuclear receptor subfamily 1 group I member 3 (Homo sapiens), sequence (Q14994 whole entry, looked up, the tested form may be a part): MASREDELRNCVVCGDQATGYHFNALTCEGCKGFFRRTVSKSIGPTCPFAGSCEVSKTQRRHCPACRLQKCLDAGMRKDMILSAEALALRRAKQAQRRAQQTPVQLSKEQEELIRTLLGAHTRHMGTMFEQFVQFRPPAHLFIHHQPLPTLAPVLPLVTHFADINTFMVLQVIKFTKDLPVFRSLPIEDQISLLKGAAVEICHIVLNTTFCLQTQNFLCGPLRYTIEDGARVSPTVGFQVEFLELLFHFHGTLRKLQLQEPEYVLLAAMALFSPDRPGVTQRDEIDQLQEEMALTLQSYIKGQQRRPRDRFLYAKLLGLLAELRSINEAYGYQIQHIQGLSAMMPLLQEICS
X-box-binding protein 1 (Homo sapiens), sequence (P17861 whole entry, looked up): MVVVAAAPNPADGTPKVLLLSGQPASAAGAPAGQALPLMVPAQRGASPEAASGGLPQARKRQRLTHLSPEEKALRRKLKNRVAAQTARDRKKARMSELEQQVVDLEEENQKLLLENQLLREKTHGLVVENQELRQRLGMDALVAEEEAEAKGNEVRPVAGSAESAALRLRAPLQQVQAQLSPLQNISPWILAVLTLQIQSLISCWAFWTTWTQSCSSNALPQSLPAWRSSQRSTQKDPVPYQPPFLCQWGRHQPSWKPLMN

Take `CCCCCCCCCC[N+](C)(C)CCCCCCCCCC`: the AC50 in [1] is 185 µM (active); in test [2], 19.8 µM (active); in test [4], 190 µM (active); in [5], 3.63 µM (active); in [8], 11 µM (active); in [11], 8.67 µM (active). Further, the compound was called inactive in [3], in [6], in [7], in [9], in test [10] and in test [12].

With `CC(C)(O)C(=O)Nc1ccc([N+](=O)[O-])c(C(F)(F)F)c1`, the call in test [2], in test [3], in test [4], in test [5], in test [6] and in test [7] was inactive. For the same compound, the outcome in test [8], in test [9], in [10], in test [11], in [12] and in test [13] was inactive. For the same compound, the call in [14], in [15] and in test [16] was inactive. The AC50 in test [11] was 31.2 µM (active); in [14], 54.9 µM (active).

Consider `CCC(C)(CC)c1cc(NC(=O)c2c(OC)cccc2OC)on1`, for which the compound was called inactive in [1], in [2], in test [3], in test [4], in test [6] and in [7]. Also, the compound was called inactive in test [8], in test [9], in test [10], in [16] and in test [17]. The AC50 in test [5] was 10.8 µM (active); in [11] it was 0.977 µM (active).

Turning to `Oc1c(Cl)c(Cl)c(Cl)c(Cl)c1Cl`, the AC50 was 24.1 µM (active) and 5.68 µM (active) and 4.77 µM (active) in [2]; 23.5 µM (active) and 31.3 µM (active) in test [3]; 20.7 µM (active) and 27.9 µM (active) and 166 µM (active) in test [4]; 50 µM (active) and 83.2 µM (active) in test [5]; 17.1 µM (active) in [7]; 11.8 µM (active) in test [8]. Besides, the AC50 in test [9] was 26.4 µM (active); in [10] it was 13.2 µM (active); in test [11], 25.5 µM (active) and 8.06 µM (active) and 8.47 µM (active). Also, the compound was called inactive in test [3], in test [5], in test [6], in test [7], in test [8] and in [9]. The call in [10], in [18] and in test [12] was inactive.

Take `Cc1cc(O)ccc1Cl`: the compound was called inactive in test [1], in test [2], in [3], in test [4], in test [5] and in test [6]. Also, the result in test [7], in test [8], in test [9], in test [10], in test [11] and in test [14] was inactive. In test [16], the outcome was inactive. In addition, in [12], the AC50 is 40.4 µM (active).

`Clc1ccc(C(c2ccccc2Cl)C(Cl)(Cl)Cl)cc1` (stereo not drawn): the compound was classed as inactive in test [1], in test [2], in [3], in test [4], in test [5] and in test [6]. Further, the compound was classed as inactive in test [7], in test [8], in [9], in [10], in test [11] and in test [18]. Also, the compound was classed as inactive in [13], in test [16] and in test [19]. Moreover, the AC50 was 70.5 µM (active) in test [4]; 93.9 µM (active) in test [5]; 45.3 µM (active) in test [7]; 3.58 µM (active) and 26.9 µM (active) and 15 µM (active) in test [11].
